The record followed here is PubChem BioAssay AID504401 (The Scripps Research Institute Molecular Screening Center, 2011).

A number with no mark means an inactive call. No rule for the calls is given here.

For the assay, the system named is Imidazoline I2. As to the kind of experiment: CYP450 and receptor off-target profile – biochemical, Ricerca HitProfilingScreen, selectivity assay for GPR7 antagonist project, late-stage follow-up (AID 504401). As to conditions: Ricerca radioligand binding and CYP450 panel, central, at 10 µM, active compounds read high.

In the case of `COc1ccc(Oc2c(Cl)cnn(-c3cc(C)cc(C)c3)c2=O)cc1`, the inhibition – broadly, the relative decrease from the control value, in per cent – was 22%.
